# Values joined by “and” are separate entries in the source; they are usually repeats but may differ in a detail not shown here. Equal values may be shown once. Inconclusive results are not listed. Active and inactive are the calls of the source. Unless noted, no rule for the calls is given here.
# Experiments:
# [1] = Cy5 fluorescence quenching or enhancement artefacts, artefact control for HCV NS3 helicase inhibitor project, biochemical, LOPAC1280 (AID 687037); conditions: Cy5-DNA-NS3h complex fluorescence interference counterscreen
# [2] = tested on: Aerobactin synthetase IucA (Klebsiella pneumoniae, hypervirulent); test: IucA enzyme inhibition, biochemical, LOPAC library, absorbance readout (AID 1346212); conditions: IucA enzyme assay, absorbance (OD) readout; stronger effect = lower value;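 tested at 8 µM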;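 also: 100% = no compound wells and 0% = no enzyme wells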
# [3] = phospholipid biosynthesis inhibitors in animal cells, primary screen, cell-based, LOPAC library, screen 4 (AID 1347384); conditions: phospholipid biosynthesis inhibition screen, at 10 µM
# [4] = target: ATP-dependent translocase ABCB1 (Homo sapiens) (UniProt P08183); test: MDR1 (ABCB1) efflux transporter inhibition, cell-based (AID 377; in the data active = fluorescence slope change above about 50%); conditions: MDR1-expressing cells, fluorescent substrate accumulation slope; stronger effect = higher value; concentration not given here
# Sequence of ATP-dependent translocase ABCB1 (Homo sapiens) (P08183 whole entry, looked up): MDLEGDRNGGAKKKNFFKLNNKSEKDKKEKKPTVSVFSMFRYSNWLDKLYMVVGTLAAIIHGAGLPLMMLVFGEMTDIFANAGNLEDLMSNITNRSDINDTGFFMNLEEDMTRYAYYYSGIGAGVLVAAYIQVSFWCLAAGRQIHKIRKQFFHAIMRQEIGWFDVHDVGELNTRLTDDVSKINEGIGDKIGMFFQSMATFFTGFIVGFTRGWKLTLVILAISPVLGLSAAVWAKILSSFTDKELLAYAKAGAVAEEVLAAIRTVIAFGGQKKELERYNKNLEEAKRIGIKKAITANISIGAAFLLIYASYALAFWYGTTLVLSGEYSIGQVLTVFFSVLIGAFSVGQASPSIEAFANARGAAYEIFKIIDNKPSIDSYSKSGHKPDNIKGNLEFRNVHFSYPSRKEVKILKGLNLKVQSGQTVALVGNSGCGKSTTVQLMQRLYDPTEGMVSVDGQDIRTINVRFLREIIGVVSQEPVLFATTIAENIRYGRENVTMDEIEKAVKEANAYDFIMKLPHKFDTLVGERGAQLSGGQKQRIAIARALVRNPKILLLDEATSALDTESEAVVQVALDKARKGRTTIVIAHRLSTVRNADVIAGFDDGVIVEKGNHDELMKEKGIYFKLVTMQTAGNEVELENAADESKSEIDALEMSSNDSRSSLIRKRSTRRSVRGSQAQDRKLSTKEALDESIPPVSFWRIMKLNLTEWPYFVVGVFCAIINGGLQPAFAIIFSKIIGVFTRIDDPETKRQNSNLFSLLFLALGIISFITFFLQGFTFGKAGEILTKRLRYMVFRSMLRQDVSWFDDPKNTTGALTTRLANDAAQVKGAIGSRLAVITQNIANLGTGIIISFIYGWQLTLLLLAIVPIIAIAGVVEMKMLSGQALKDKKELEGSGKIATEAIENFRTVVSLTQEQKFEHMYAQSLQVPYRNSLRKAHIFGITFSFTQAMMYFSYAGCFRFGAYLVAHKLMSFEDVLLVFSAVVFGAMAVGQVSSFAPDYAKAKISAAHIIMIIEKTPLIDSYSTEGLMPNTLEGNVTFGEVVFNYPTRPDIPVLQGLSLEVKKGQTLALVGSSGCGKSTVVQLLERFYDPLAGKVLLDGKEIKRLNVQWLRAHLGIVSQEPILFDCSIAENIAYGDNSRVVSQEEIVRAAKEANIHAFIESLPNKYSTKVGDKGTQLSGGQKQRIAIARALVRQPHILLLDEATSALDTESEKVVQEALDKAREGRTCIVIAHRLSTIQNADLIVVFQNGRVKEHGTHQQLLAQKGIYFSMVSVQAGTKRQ
# [5] = growth inhibition of DIPG glioma cells, dose response, cell-based, SU-DIPG-XVII, MIPE5.0, CellTiter-Glo, qHTS (AID 1347060; cut-off not given, nearly all actives have AC50 up to about 26 µM;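 as to AC50: cells exposed to compound for 48 hours before viability readout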); conditions: SU-DIPG-XVII viability, CellTiter-Glo ATP luminescence
# [6] = growth inhibition of DIPG glioma cells, dose response, cell-based, SU-DIPG-XIII, MIPE4.0, CellTiter-Glo, qHTS (AID 1347061; cut-off not given, nearly all actives have AC50 up to about 37 µM;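 also: cells exposed to compound for 48 hours before readout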); conditions: SU-DIPG-XIII viability, CellTiter-Glo ATP luminescence
# [7] = growth inhibition of DIPG glioma cells, dose response, cell-based, JHH-DIPG-1, MIPE4.0, CellTiter-Glo, qHTS (AID 1347062; cut-off not given, nearly all actives have AC50 up to about 27 µM;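 as to AC50: cells exposed to compound for two days before readout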); conditions: JHH-DIPG-1 viability, CellTiter-Glo ATP luminescence
# [8] = growth inhibition of DIPG glioma cells, dose response, cell-based, SU-DIPG-IV, MIPE4.0, CellTiter-Glo, qHTS (AID 1347063; cut-off not given, nearly all actives have AC50 up to about 30 µM;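 also: compound exposure lasted 48 hours before the viability readout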); conditions: SU-DIPG-IV viability, CellTiter-Glo ATP luminescence
# [9] = growth inhibition of DIPG glioma cells, dose response, cell-based, SU-DIPG-XIII, MIPE5.0, CellTiter-Glo, qHTS (AID 1347064; cut-off not given, nearly all actives have AC50 up to about 23 µM;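 as to AC50: cells exposed to compound for 48 hours before the viability read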); conditions: SU-DIPG-XIII viability, CellTiter-Glo ATP luminescence
# [10] = viability loss in pontine glioma line – cell-based, SU-DIPG-XXV, MIPE5.0, CellTiter-Glo, qHTS, dose response (AID 1347065; cut-off not given, nearly all actives have AC50 up to about 26 µM;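 also: cells exposed to compound for 48 hours before ATP readout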); conditions: CellTiter-Glo ATP luminescence
# [11] = SU-DIPG-VI glioma cell viability, MIPE4.0 library, CellTiter-Glo luminescence, qHTS (AID 1347066; cut-off not given, nearly all actives have AC50 up to about 30 µM;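 also: cells exposed to compound for 48 hours before readout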); conditions: CellTiter-Glo ATP luminescence
# [12] = JHH-DIPG-1 glioma cell viability, MIPE5.0 library, CellTiter-Glo luminescence, qHTS (AID 1347067; cut-off not given, nearly all actives have AC50 up to about 26 µM;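 also: cells exposed to compound for 48 hours before readout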); conditions: JHH-DIPG-1 glioma viability, CellTiter-Glo ATP luminescence
# [13] = SU-DIPG-XXV glioma cell viability, MIPE5.0 library, qHTS (AID 1347068; cut-off not given, nearly all actives have IC50 up to about 30 µM;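 as to IC50: cells exposed to compound for 48 hours before viability readout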)
# [14] = target: Huntingtin (Homo sapiens) (UniProt P42858); test: inhibitors of mutant Htt aggregation in vitro, dose response, QA1 (AID 1584); conditions: in vitro mutant huntingtin aggregation assay; confirmation test; at 10 µM; stronger effect = lower value
# Sequence of Huntingtin (Homo sapiens) (P42858 whole entry, looked up): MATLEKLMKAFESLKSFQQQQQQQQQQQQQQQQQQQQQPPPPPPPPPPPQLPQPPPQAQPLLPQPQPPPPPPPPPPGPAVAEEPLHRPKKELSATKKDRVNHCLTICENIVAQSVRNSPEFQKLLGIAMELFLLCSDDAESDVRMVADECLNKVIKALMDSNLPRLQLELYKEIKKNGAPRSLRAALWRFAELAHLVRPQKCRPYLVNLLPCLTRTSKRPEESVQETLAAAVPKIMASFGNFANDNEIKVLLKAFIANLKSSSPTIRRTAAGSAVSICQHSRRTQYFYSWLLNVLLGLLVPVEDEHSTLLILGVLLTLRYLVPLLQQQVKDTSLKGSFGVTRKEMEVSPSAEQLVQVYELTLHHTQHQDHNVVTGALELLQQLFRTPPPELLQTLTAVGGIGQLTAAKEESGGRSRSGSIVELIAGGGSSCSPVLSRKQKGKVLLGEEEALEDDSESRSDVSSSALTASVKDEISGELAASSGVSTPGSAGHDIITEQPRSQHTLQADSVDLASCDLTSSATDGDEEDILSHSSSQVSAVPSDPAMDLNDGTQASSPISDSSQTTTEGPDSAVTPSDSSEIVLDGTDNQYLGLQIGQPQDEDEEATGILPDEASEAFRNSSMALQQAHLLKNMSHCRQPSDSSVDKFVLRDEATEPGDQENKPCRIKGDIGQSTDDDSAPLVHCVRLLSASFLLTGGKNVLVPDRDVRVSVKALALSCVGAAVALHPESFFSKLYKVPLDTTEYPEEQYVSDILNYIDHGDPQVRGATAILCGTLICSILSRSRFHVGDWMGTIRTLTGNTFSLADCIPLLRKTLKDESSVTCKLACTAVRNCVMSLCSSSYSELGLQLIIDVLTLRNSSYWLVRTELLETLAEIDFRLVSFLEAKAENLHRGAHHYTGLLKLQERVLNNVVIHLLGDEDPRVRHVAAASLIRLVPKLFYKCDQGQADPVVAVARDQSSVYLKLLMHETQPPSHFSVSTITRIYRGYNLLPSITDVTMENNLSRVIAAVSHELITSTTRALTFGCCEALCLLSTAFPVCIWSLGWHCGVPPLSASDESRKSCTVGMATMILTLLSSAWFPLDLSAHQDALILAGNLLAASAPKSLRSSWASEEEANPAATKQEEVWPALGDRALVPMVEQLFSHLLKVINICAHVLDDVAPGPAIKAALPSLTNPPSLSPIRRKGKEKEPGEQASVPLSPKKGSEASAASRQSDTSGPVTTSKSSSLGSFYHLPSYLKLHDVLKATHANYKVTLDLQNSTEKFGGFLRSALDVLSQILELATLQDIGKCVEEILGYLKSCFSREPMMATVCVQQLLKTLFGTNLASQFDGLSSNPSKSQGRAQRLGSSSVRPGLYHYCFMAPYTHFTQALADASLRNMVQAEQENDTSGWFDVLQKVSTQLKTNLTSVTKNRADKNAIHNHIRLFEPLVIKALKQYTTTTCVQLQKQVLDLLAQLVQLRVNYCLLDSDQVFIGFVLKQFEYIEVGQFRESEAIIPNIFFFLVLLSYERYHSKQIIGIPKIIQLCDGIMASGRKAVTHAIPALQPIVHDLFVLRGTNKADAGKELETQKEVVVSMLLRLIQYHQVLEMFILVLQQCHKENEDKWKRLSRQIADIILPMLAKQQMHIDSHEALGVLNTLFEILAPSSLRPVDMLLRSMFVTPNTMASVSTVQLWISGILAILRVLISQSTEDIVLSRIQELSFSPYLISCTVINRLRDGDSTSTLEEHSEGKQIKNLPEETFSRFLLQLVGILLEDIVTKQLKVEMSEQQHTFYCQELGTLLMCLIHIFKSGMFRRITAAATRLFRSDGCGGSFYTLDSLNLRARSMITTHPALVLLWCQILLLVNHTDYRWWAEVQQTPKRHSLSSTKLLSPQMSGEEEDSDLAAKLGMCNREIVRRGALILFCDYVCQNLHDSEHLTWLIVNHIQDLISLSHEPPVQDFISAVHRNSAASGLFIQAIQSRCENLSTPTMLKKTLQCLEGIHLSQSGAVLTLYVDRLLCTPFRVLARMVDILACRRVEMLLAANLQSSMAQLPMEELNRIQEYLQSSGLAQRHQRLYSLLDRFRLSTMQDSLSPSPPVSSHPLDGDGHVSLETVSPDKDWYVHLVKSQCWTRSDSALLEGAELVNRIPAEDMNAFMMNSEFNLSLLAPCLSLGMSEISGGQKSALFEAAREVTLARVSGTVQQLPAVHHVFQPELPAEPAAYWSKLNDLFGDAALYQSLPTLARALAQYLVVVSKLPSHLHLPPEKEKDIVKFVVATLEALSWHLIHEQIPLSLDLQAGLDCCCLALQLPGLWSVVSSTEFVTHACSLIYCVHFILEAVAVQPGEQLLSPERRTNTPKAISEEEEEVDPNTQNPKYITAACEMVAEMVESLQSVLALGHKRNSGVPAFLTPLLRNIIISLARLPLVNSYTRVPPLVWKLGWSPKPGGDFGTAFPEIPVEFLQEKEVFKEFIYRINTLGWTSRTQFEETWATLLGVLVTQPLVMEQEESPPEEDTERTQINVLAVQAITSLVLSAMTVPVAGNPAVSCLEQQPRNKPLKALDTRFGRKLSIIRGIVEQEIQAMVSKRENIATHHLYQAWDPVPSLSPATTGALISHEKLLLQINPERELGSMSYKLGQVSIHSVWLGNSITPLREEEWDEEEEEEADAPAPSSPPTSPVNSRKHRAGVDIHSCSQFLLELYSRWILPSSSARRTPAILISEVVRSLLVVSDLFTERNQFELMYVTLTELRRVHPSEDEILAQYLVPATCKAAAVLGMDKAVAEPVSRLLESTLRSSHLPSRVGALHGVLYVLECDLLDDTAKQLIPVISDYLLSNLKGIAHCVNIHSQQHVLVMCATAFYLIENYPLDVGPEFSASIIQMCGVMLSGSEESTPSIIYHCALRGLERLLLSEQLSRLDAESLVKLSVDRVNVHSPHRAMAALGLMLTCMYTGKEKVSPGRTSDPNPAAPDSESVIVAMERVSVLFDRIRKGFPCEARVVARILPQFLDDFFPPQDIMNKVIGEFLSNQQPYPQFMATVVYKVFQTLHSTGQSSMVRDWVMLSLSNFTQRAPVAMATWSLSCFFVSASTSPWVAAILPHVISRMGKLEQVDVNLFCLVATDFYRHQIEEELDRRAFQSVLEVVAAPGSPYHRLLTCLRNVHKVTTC
# [15] = inhibitors of Cryptococcus chitosan production, flow cytometry, Cibacron Brilliant Red staining (AID 1347148); conditions: Cryptococcus neoformans chitosan, stronger effect = lower value; at 10 µM unless noted;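 also: compound exposure lasted three days at 37 degrees C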
# [16] = enhancers of SMN2 over SMN1 splicing, cell-based, SMN2/SMN1 luciferase reporters (AID 1598); conditions: SMN2 vs SMN1 luciferase splicing reporter cells, at 10 µM; SMN1 luciferase ratio: measured here: SMN1 luciferase reporter average; SMN2 luciferase ratio: measured here: SMN2 luciferase reporter average, stronger effect = higher value; SMN2/SMN1 luciferase ratio: stronger effect = higher value
# [17] = protection against mutant huntingtin cytotoxicity, PC12 cells, LDH release (AID 1610); conditions: PC12 mutant huntingtin toxicity, final LDH at 4 uM, stronger effect = lower value
# [18] = tested on: Aerobactin synthetase IucA (Klebsiella pneumoniae); test: IucA aerobactin synthetase inhibitors, biochemical, Tocris library, absorbance (AID 1345561); conditions: purified IucA enzyme assay, absorbance (OD) read-out; stronger effect = lower value;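 tested at 8 µM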;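 also: 100% = enzyme without compound and 0% = no enzyme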
structure (smiles),measurement,setting,value
NCCc1c[nH]c2ccccc12,fluorescence ratio (interference),[1],1 (inactive)
same,remaining activity,[2],89.5% (inactive)
same,outcome,[3],inactive
CC[N+]1(C)CCCC(OC(=O)C(O)(c2ccccc2)c2ccccc2)C1 (stereo unspecified),fluorescence slope change,[4],17.6% (inactive)
CC[C@@H]1C(=O)OC[C@@H]1Cc1cncn1C,fluorescence slope change,[4],105% (active)
same,fluorescence ratio (interference),[1],1 (inactive)
same,remaining activity,[2],112% (inactive) and 106% (inactive)
COc1ccc2c(c1)[nH]c1c(C)nccc12,fluorescence slope change,[4],59.3% (active)
O=C(O)CC[N+](=O)[O-],fluorescence ratio (interference),[1],1 (inactive)
same,remaining activity,[2],116% (inactive)
same,outcome,[3],inactive
CC1=C(O)C(=O)C=C2C1=CC=C1[C@@]2(C)CC[C@@]2(C)[C@@H]3C[C@](C)(C(=O)O)CC[C@]3(C)CC[C@]12C,AC50,[5],2090 nM (active)
same,AC50,[6],3320 nM (active)
same,AC50,[7],2640 nM (active)
same,AC50,[8],1320 nM (active)
same,AC50,[9],2350 nM (active)
same,AC50,[10],1660 nM (active)
same,AC50,[11],1180 nM (active)
same,AC50,[12],934 nM (active)
same,IC50,[13],11800 nM (active)
NC(N)=NOCC[C@H](N)C(=O)O,fluorescence ratio (interference),[1],1 (inactive)
same,remaining activity,[2],106% (inactive) and 121% (inactive)
same,outcome,[3],inactive
COc1cc(OC)c(OC)cc1C=O,outcome,[6],inactive
same,outcome,[7],inactive
same,outcome,[8],inactive
same,outcome,[11],inactive
O=C1C=CC(=O)c2c(O)cccc21,aggregation ratio,[14],0.312
same,fold fluorescence,[15],2.01 [at 287.1 µM] (active)
OC1CCCCC1N1CCC(c2ccccc2)CC1 (stereo unspecified),fluorescence ratio (interference),[1],1 (inactive)
same,outcome,[3],inactive
COC1=C[C@@H]2[C@@H]3Cc4ccc(OC)c(O)c4[C@]2(CCN3C)CC1=O,AC50,[6],3320 nM (active)
same,AC50,[8],935 nM (active)
same,outcome,[9],inactive
same,outcome,[10],inactive
same,outcome,[11],inactive
same,outcome,[12],inactive
same,outcome,[13],inactive
COc1ccc2c3c([nH]c2c1)C(C)=NCC3,fluorescence slope change,[4],7.9% (inactive)
COc1ccc2c(c1O)-c1c(OC)c(OC)cc3c1[C@H](C2)N(C)CC3,fluorescence slope change,[4],13.7% (inactive)
COc1cc([C@@H]2c3cc4c(cc3[C@@H](O)C3COC(=O)C32)OCO4)cc(OC)c1O (stereo partly specified),AC50,[5],263 nM (active)
same,AC50,[9],525 nM (active)
same,AC50,[10],417 nM (active)
same,IC50,[13],332 nM (active)
CN1CCc2cc3c(cc2C1O)OCO3 (stereo unspecified),fluorescence slope change,[4],10.4% (inactive)
CN1C2CCC1CC(OC(c1ccccc1)c1ccccc1N)C2 (stereo unspecified),fluorescence ratio (interference),[1],1 (inactive)
same,remaining activity,[2],119% (inactive)
same,outcome,[3],inactive
O=C1C=C2C(=CCOC2O)O1 (stereo unspecified),SMN1 luciferase ratio,[16],0.26
same,SMN2/SMN1 luciferase ratio,[16],2.76 (active)
same,SMN2 luciferase ratio,[16],0.46
same,normalised LDH release,[17],0.848
O=[N+]([O-])c1cc(O)c(O)c([N+](=O)[O-])c1,fluorescence ratio (interference),[1],1 (inactive)
same,remaining activity,[18],95.2% (inactive)
same,remaining activity,[2],97% (inactive)
same,outcome,[3],inactive
O=c1cccc2n1CC1CNC[C@H]2C1,remaining activity,[18],96.4% (inactive)
same,outcome,[5],inactive
same,AC50,[7],2640 nM (active)
same,outcome,[12],inactive
same,outcome,[13],inactive
COc1cccc2c1cc([N+](=O)[O-])c1c(C(=O)O)cc3c(c12)OCO3,fold fluorescence,[15],4.86 [at 146.5 µM] (inactive)
O=C1CCCN1CC#CCN1CCCC1,fluorescence ratio (interference),[1],0.9 (inactive)
same,remaining activity,[18],92.7% (inactive)
same,remaining activity,[2],119% (inactive)
same,outcome,[3],inactive
NC(=NCCC[C@H](N)C(=O)O)N[N+](=O)[O-],fluorescence ratio (interference),[1],1 (inactive)
same,remaining activity,[2],115% (inactive)
same,outcome,[3],inactive
COc1ccc2c(c1OC)C(=O)O[C@@H]2[C@H]1c2cc3c(cc2CCN1C)OCO3,fluorescence slope change,[4],159% (active)
c1ccc2c(c1)[nH]c1cnccc12,fluorescence slope change,[4],73% (active)
